# DUX4 txn inh: DUX4-mediated transcription inhibition; activity change, negative = inhibition, % (test concentration not listed); 293T-iDUX4 ZSCAN4-Gaussia luciferase reporter, 24 h; active compounds read low; 37,000 compounds, 0.8% hits;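 active = mean inhibition of at least 10% in the main channel, exceeding the control channel by a set limit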;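 note: 0% = median of neutral control wells and -100% = median of positive control wells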
# Starred values were filed as active, the others as inactive; ! = repeats disagree. Shown is part of a subset that was picked to be rich in hits.
SMILES,DUX4 txn inh
C[C@H]1CN([C@@H](C)CO)C(=O)c2ccccc2-c2ccccc2CO[C@@H]1CN(C)Cc1ccc(Cl)c(Cl)c1,-42*
COc1ccc2c3c([nH]c2c1)[C@@H](CO)N(Cc1ccccc1Cl)CC31CCN(C(=O)C2CC2)CC1,-21*
COc1ccc(NC(=O)Nc2ccc3c(c2)[C@H]2C[C@@H](CC(=O)NCCc4ccccc4)O[C@@H](CO)[C@H]2O3)cc1,-1
CCCNC(=O)N1CC2(CN(C)C2)c2c([nH]c3cc(OC)ccc23)[C@H]1CO,9
O=C(C[C@H]1CC[C@@H]2[C@H](COC[C@@H](O)CN2Cc2ccccc2F)O1)NCc1ccccc1F,1
COc1ccccc1CN1[C@@H](CO)[C@H](c2ccccc2)C12CN(C(C)=O)C2,-6
COc1cccc(NC(=O)N(C)C[C@@H]2OCc3cn(nn3)CCCC(=O)N([C@H](C)CO)C[C@@H]2C)c1,7
CCCC(=O)N1CCC2(CC1)CN(Cc1nccs1)[C@H](CO)c1[nH]c3cc(OC)ccc3c12,-1
CCS(=O)(=O)N1CCCCN2[C@H](C1)[C@@H](c1ccc(-c3ccccc3C)cc1)[C@@H]2CO,9
O=C(C1CCC1)N1CC[C@@H]2[C@@H](CO)Nc3ccc(-c4cccc(F)c4)cc3[C@@H]21,11
Cc1ccccc1S(=O)(=O)N1[C@H](C#N)[C@H](c2ccc(-c3ccc(F)cc3)cc2)[C@H]1CO,-4
CN1c2ccc(-c3cccc(F)c3)cc2[C@@H]2[C@@H](CCN2C(=O)C2CCOCC2)[C@@H]1CO,8
COCC(=O)N1CCC2(CC1)CN(Cc1ccccc1Cl)[C@H](CO)c1[nH]c3cc(OC)ccc3c12,0
COCC(=O)N1[C@H](C(=O)Nc2ccccc2)[C@@H](CO)[C@@H]2Cn3c(ccc(-c4ccccc4)c3=O)[C@@H]21,5
CN(C)C(=O)c1cccc(-c2ccc(C3[C@H]4CNC[C@@H]3N4S(=O)(=O)c3ccc(Cl)cc3)cc2)c1 (stereo partly specified),16
COc1ccc2c3c(n(C)c2c1)[C@@H](CO)NCC31CN(Cc2ccc(-c3ccccn3)cc2)C1,-3
Cc1ccccc1-c1ccc([C@@H]2[C@H]3CN(C(=O)c4cccnc4)CC(=O)N3[C@H]2CO)cc1,1
CS(=O)(=O)Nc1ccc2c(c1)[C@H]1C[C@H](CC(=O)N3CCc4ccccc4C3)O[C@H](CO)[C@H]1O2,6
COCC(=O)Nc1ccc2c(c1)[C@H]1C[C@@H](CC(=O)NCc3cccnc3)O[C@H](CO)[C@H]1O2,7
CN(C)C(=O)c1cccc(-c2ccc(C3[C@H]4CNC[C@@H]3N4S(=O)(=O)Cc3ccccc3)cc2)c1 (stereo partly specified),9
C[C@H](CO)N1C[C@H](C)[C@H](CN(C)S(=O)(=O)c2cccc(F)c2)OCc2ccccc2-c2ccccc2C1=O,-21*
C[C@@H]1CN([C@@H](C)CO)C(=O)c2ccccc2-c2ccccc2CO[C@@H]1CN(C)Cc1ccc(C(F)(F)F)cc1,12
Cc1ccc(-c2ccc(C3[C@@H]4CN(Cc5cccnc5)C[C@H]3N4)cc2)cc1 (stereo partly specified),-22*!
COc1ccc2c3c([nH]c2c1)[C@@H](CO)N(Cc1ccc(F)cc1)CC31CN(C(=O)NC(C)C)C1,6
CN1c2ccc(-c3cccc(F)c3)cc2[C@H]2[C@H](CCN2C(=O)C2CCC2)[C@H]1CO,-7
SMILES,DUX4 txn inh
O=C(C1CCCC1)N1CC2(C1)[C@H](c1ccccc1)[C@@H](CO)N2C(=O)c1cccnc1,7
COc1ccc2c3c([nH]c2c1)[C@@H](CO)N(C(=O)c1ccc(F)cc1)CC31CN(C(=O)Nc2ccc(F)cc2)C1,4
O=C(Nc1ccc(F)cc1)N1CCCCN2[C@H](C1)[C@H](c1ccc(-c3cccc(F)c3)cc1)[C@@H]2CO,9
CO[C@@H]1CN(C)C(=O)c2ccc(NC(=O)C3CC3)cc2OC[C@H](C)N(Cc2cncnc2)C[C@H]1C,-3
O=C(C[C@H]1C[C@H]2c3cc(NC(=O)Cc4ccncc4)ccc3O[C@H]2[C@@H](CO)O1)NCc1cc(F)ccc1F,-21*
COc1ccccc1C#Cc1ccc([C@@H]2[C@@H](CO)N3CCCCN(S(C)(=O)=O)C[C@H]23)cc1,-7
CCCC(=O)N1CC2(C1)CN(Cc1ccc(Cl)cc1)[C@H](CO)c1[nH]c3cc(OC)ccc3c12,-80*
CN1C(=O)c2cc(NC(=O)c3ccc(F)c(F)c3)ccc2OC[C@H]2O[C@H](CC(=O)N[C@H]3CCN(Cc4ccccc4)C3)CC[C@@H]21,1
COc1ccc2c3c([nH]c2c1)[C@H](CO)N(C(=O)NC(C)C)CC31CN(C(=O)c2ccccn2)C1,10
C/C=C/c1ccc([C@H]2[C@@H](CO)N3CCCCN(C(=O)Nc4ccc(OC)cc4)C[C@H]23)cc1,-9
COc1ccc(C#Cc2ccc([C@H]3[C@@H](CO)N4CCCCN(Cc5ccncc5)C[C@H]34)cc2)cc1,-32*
